Bioassay records deposited in PubChem by The Scripps Research Institute Molecular Screening Center.
This is a sample that favours compounds with a hit; in the whole collection about 2.5% have one here.
ULK1 inh: ULK1 kinase inhibitors, primary screen, biochemical, AlphaScreen | Serine/threonine-protein kinase ULK1 (Homo sapiens), O75385 | AlphaScreen Atg13 phosphorylation by ULK1, luminescence | inhibition, % at 5.96 µM | actives 1.9% (n = 30,000) | AID 1259251, 2017; in the data active means inhibition above about 43%;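 further: 0% = median of compound wells and 100% = no enzyme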
ASK1 inh: ASK1 kinase inhibitors, primary screen, biochemical, AlphaScreen; Mitogen-activated protein kinase kinase kinase 5 (Homo sapiens), Q99683; AlphaScreen MKK6 phosphorylation by ASK1, luminescence; inhibition, % at 7.44 µM; actives 0.99% (n = 22,000); in the data active means inhibition above about 35%;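 further: 0% = median of compound wells and 100% = no enzyme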
Numbers without * were called inactive; . = no result shown; ! = repeats disagree.

SMILES | ULK1 inh | ASK1 inh
CC(=O)Nc1ccc(Nc2nc(-c3ccc(N4CCOCC4)nc3)ncc2C)cc1 | 58.6* | -2.6
CN(C)C(=O)C(=O)Nc1ccc(Cl)c(C(=O)N2CCC(Oc3ccc(Cl)cn3)CC2)c1 | -6.6 | -1.8
COc1cc(Nc2nccc(NCCCN3CCCC3=O)n2)cc(OC)c1OC | 52.0* | -1.1
c1cn(-c2ccc(Nc3cc(Nc4ccc(N5CCOCC5)cc4)ncn3)cc2)cn1 | -7.3 | 2.7
OC1CCN(c2ccc(Nc3nccc(-c4cncc(N5CCOCC5)c4)n3)cc2)CC1 | 67.7* | 6.5
O=C(NCc1ccccc1)c1csc(NC2CCN(Cc3ccccc3)CC2)n1 | -16.5 | -27.0
CCCNC(=O)c1ccc2nc(NCCN3CCOCC3)sc2c1 | 3.1 | 3.1
c1ccc(OCCNc2nc(Nc3ccncn3)nc3nc[nH]c23)cc1 | 12.0 | 4.3
Cc1cc(NCCCN2CCCC2=O)nc(Nc2nc3ccccc3n2C)n1 | 4.1 | -2.3
Cn1c(Nc2ccc(-n3cc(CC(=O)NC4CCN(Cc5ccccc5)CC4)c4ccccc43)nn2)nc2ccccc21 | 29.2 | 14.2
CS(=O)(=O)NC1CCC(Nc2cc(Nc3ccccc3C(N)=O)c(C(F)(F)F)cn2)CC1 (stereo not given) | 22.0 | -51.9
COc1ccc(CCNc2nc(-c3cccs3)nc3c2ncn3Cc2ccc(C(F)(F)F)cc2)cc1 | -22.6 | 1.1
CS(=O)(=O)c1cccc(CNc2cc(Nc3ccc(N4CCCC4=O)cc3)ncc2C(F)(F)F)c1 | 23.8 | 14.1
O=C(Cc1cn(-c2ccc(NCCCN3CCCC3=O)nn2)c2ccccc12)Nc1ccccc1 | 2.0 | -3.2
CNC(=O)c1ccccc1Nc1cc(Nc2ccc(N3CCSCC3)cc2OC)ncc1C#N | 85.9* | 33.4
CCCNc1nc(Nc2nc3ccccc3n2C)nc2c1ncn2CCN1CCCC1=O | 0.7 | -13.9
CC(C)n1cnc2c(NCCN3CCOCC3)nc(Nc3ccc(C(F)(F)F)cc3)nc21 | -12.9 | -8.7
CNC(=O)c1ccccc1Nc1cc(Nc2ccc(N3CCS(=O)(=O)CC3)cc2OC)ncc1C#N | 80.6* | 4.8
Cc1ncn(-c2ccc(Nc3ncc4cccc(-c5cnn(CCN6CCOCC6)c5)c4n3)cc2)n1 | 63.1* | -8.8
COc1cc(Nc2nc(Nc3cccnc3)nc3nc[nH]c23)cc(OC)c1OC | 22.5 | -2.5
Cc1ncn(-c2ccc(Nc3ncc4cccc(-c5cnn(-c6ccccc6)c5)c4n3)cc2)n1 | 16.5 | 9.7
NC(=O)c1ccccc1Nc1cc(Oc2ccc(N3CCNCC3)cc2)ncc1C(F)(F)F | 60.0* | -0.6
O=C(OCC1(COC(=O)c2cccnc2)CCCC(COC(=O)c2cccnc2)(COC(=O)c2cccnc2)C1O)c1cccnc1 | 45.3* | .
COc1ccc(CCNc2nc(Nc3cccc(N(C)C)c3)nc3c2ncn3Cc2ccc(C(F)(F)F)cc2)cc1 | 22.2 | 29.9
OC[C@H]1OC(O)[C@H](O)[C@@H](O)[C@H]1O (stereo not given in full) | 9.9 | .
SMILES | ULK1 inh | ASK1 inh
O=C(NCCCN1CCCC1=O)c1cccc(NCCCN2CCCC2=O)c1 | -12.8 | 2.4
CNC(=O)c1ccccc1Nc1cc(Nc2ccc3[nH]c(=O)oc3c2)ncc1C(F)(F)F | 79.0* | -9.8
O=C(NCc1ccccc1)c1cccc(NCCCN2CCCC2=O)c1 | 53.7* | -5.8
COc1nc(N)nc(-c2ccc(C(=O)N3CCN(C)CC3)cc2)n1 | -3.3 | 4.0
Cc1ncn(-c2ccc(Nc3ncc4cccc(-c5cncc6ccccc56)c4n3)cc2)n1 | -3.4 | -0.6
O=C(c1ccc(Nc2nccc(-c3ccc4nc(C5CC5)[nH]c(=O)c4c3)n2)cc1)N1CCCC1 | 84.1* | -70.6
O=C(NCc1ccccc1)c1cnc(Nc2ccccn2)s1 | 7.2 | -8.6
CCOC(=O)C(N)Cc1ccc(O)c(O)c1 (stereo not given) | 66.3* | .
Nc1nc(NC2CCC(O)CC2)cc(NC2CC2)n1 (stereo not given) | -7.8 | 8.1
Cc1ccc(-n2c(=O)[nH]c3c(C(=O)Nc4cc(Cl)ccc4C)cn(C)c3c2=O)cc1 | 1.1 | .
N[C@H](Cc1ccc(Br)cc1)C(=O)N1CCC(C(=O)Nc2ccncc2)CC1 | 5.0 | -3.4
CC(C)n1cnc2c(Nc3ccc4c(c3)OCO4)nc(NC3CCC(O)CC3)nc21 (stereo not given) | 35.4 | 10.4
COc1cc(Nc2nc(-c3ccc(N4CCOCC4)nc3)nc3nc[nH]c23)cc(OC)c1OC | -9.3 | 7.5
c1ccc(CNc2cc(Nc3ccncc3)ncn2)cc1 | 20.1 | -15.7
COc1ccc(-c2nc3c(NCc4nc5ccccc5[nH]4)ncnc3n2C(C)C)cc1 | -3.9 | -0.2
Cn1c(Nc2cc(C(=O)NCc3cccc(C(F)(F)F)c3)ccn2)nc2ccccc21 | 1.1 | 1.0
O=C(NC1CCN(Cc2ccccc2)CC1)c1csc(Nc2ncccn2)n1 | 18.1 | 4.7
CNC(=O)c1ccccc1Nc1cc(Nc2ccc3[nH]cc(C(=O)C(=O)N(C)C)c3c2)ncc1C(F)(F)F | 75.1* | -14.2
CN(C)c1cccc(Nc2nc(NCc3cccc(C(F)(F)F)c3)c3ncn(CCN4CCCC4=O)c3n2)c1 | -11.1 | 16.0
CCCNc1nc(N2CCN(Cc3ccc4c(c3)OCO4)CC2)nc2c1ncn2C1CCCCC1 | -13.1 | 18.2
CC(=O)Nc1ccccc1Nc1cc(Nc2ccc3c(c2)CC(=O)N3)ncc1C(F)(F)F | 82.2* | -12.0
NC(=O)c1ccccc1Nc1cc(NC(=O)Cc2ccc(F)cc2)ncc1F | -4.2 | -16.6
O=C1c2ccccc2-c2n[nH]c3cccc1c23 | 76.1* | -43.4
Nc1nccc(Nc2ccnc(Nc3ccc(N4CCOCC4)cc3)c2)n1 | 43.3* | 17.5
Cn1c(Nc2nc(NCCCN3CCCC3=O)c3ncn(-c4ccccc4)c3n2)nc2ccccc21 | 7.3 | 6.6
SMILES | ULK1 inh | ASK1 inh
Cc1nc2ccc(-c3ccnc(Nc4cccc(C(=O)N5CCCC5)c4)n3)cc2c(=O)n1C | -10.1 | 2.5
O=C(O)c1cc(O)c(O)c(O)c1 | -7.6 | .
NC(=O)c1ccc2nc(-c3ccccc3)sc2c1 | 5.1 | 9.1
Fc1cc(-c2nc(Nc3ccc(Cn4ccnc4)cc3)ncc2F)cc(N2CCOCC2)c1 | 25.6 | 13.3
COc1ccc(-c2nc(NCCO)nc(OC)n2)cc1 | 1.3 | 0.2
CC1(C)Cc2ccccc2C(NNC(=O)c2ccccc2[N+](=O)[O-])=N1 | -5.4 | .
O=C(Nc1ccc2c(c1)OCO2)c1cccc(Nc2ccc(-n3ccnc3)cc2)c1 | 3.4 | -5.2
Nc1nccc(-c2ccc3nc(C4COc5ccccc5C4)[nH]c(=O)c3c2)n1 (stereo not given) | -0.7 | 14.5
N#Cc1ccccc1Nc1cc(NC(=O)Cc2ccc(F)cc2)ncc1C(F)(F)F | -2.8 | 13.7
CCC(=O)/C=C/n1c(=S)oc2ccccc21 | 48.4* | .
CNC(=O)c1ccccc1Nc1cc(Nc2ccc3c(c2)CC(=O)N3C)ncc1C(F)(F)F | 83.8* | -4.8
COc1cc(Nc2nc(Nc3ccc(N4CCOCC4)cc3)ncc2C)cc(OC)c1OC | 45.5* | 20.0
OC[C@H]1OC([S-])[C@H](O)[C@@H](O)[C@@H]1O.[Au+] (stereo not given in full) | 66.4* | .
COc1ccc(CCNc2ncnc3nc(N4CCC(N5CCOCC5)CC4)[nH]c23)cc1 | 5.0 | 0.7
Fc1cc(-c2nc(Nc3ccc(CN4CCCCC4)cc3)ncc2F)cc(N2CCOCC2)c1 | 43.6* | 9.7
COc1ccc2c(c1)CC(C(=O)Nc1ccc(-c3cn[nH]c3)cc1SCCN(C)C)CO2 (stereo not given) | 17.2 | 2.5
CNC(=O)c1ccccc1Nc1cc(NC(=O)Cc2ccc(F)cc2)ncc1C(F)(F)F | 57.1* | -12.3
